Assay results as given in PubChem BioAssay (NCATS).
Several values for one entry are separate records, joined by “and”; a condition that tells them apart may be missing. Equal entries are not always repeated. Inconclusive results are not listed. Unmarked numbers belong to inactive results. The call rests on the fitted dose curve; in most records, active means well fitted inhibition curve with a large enough effect in the signal ratio, with a control signal flat (not every such curve was filed as active); inconclusive means small, poorly fitted or top-dose-only effect, or effect the other way, or a change in a side signal; inactive means no such curve, though single readings can be large or run the other way; the % refers to the signal ratio.

Each compound was assayed against Retinoic acid receptor RXR-alpha (Homo sapiens) (UniProt P19793) (assay: qHTS assay for small molecule antagonists of retinoid X receptor alpha signaling (AID 588546)). Conditions: HEK293T RXRa-UAS-bla, beta-lactamase ratio, antagonist mode.
Source text: NIH Chemical Genomics Center [NCGC] U.S. Environmental Protection Agency [EPA] National Institutes of Environmental Health Sciences [NIEHS] National Toxicology Program [NTP] NCGC Assay Overview The Retinoid X receptor (RXR), a nuclear hormone receptor is expressed in liver, spleen, placenta, epidermis, central nervous system. These receptors are able to form homo and heterodimers with other nuclear receptors and due to this heterodimerizing ability, RXR functions as master regulators producing diverse physiological effects. Three subtypes of RXR exist; alpha, beta and gamma. Retinoid X receptor alpha (RXR-alpha) has potential roles in metabolic signaling pathways, skin alopecia, dermal cysts, cardiac development, insulin sensitization etc. Therefore screening environmental chemicals on RXR-alpha signaling can be used for the studies focused on such therapeutic applications.
NCGC Assay Protocol Summary Using a beta-lactamase reporter-gene under control of Retinoid X receptor--alpha (RXR-alpha) response element, a cell-based assay [GeneBLAzer (RXR-alpha -UAS-bla assay developed by Invitrogen] was used to measure RXR-alpha ligands signaling. GeneBLAzer RXR-alpha -UAS-bla HEK293T cells were used with assay medium containing 2% charcoal-stripped FBS. The assay was performed in clear bottom black Greiner 1536-well plates. Library compounds were measured for their ability to inhibit the reporter gene activity. Compounds were screened in a titration series in 1536-well format. The fluorescence intensity (405 nm excitation, 460/530 nm emission) was measured using an EnVision plate reader. Data was normalized relative to 9-cis-retinoic acid control (500 nM, 100%), and DMSO only wells (basal, 0%). Concentration-response titration points for each compound were fitted to the Hill equation yielding concentrations of half-maximal inhibition (IC50) and maximal response (efficacy) values. qHTS protocol for RXR-alpha beta-lactamase assay in antagonist mode [Step] [Parameter] [Value] [Description] 1. Reagent; 5 uL; 2500 cells/well 2. Incubation; 37 C for 4 hrs 3. Compounds; 23 nL; 0.59 nM to 92 uM 4. Controls (DMSO); 23 nL 5. Agonist (Stimulator); 1uL; 9-cis-retinoic acid at 500 nM and 100 nM final concentrations 6. Incubation; 37 C for 18 hrs 7. Detection reagent; 1 uL of CCF4-dye 8. Incubation; RT for 2 hrs 9. Detection; Fluorescence; Envision plate reader
On the % scale 0 is the no-effect control and ±100 the full control effect.

Chain of Retinoic acid receptor RXR-alpha (Homo sapiens) (P19793 whole entry, looked up): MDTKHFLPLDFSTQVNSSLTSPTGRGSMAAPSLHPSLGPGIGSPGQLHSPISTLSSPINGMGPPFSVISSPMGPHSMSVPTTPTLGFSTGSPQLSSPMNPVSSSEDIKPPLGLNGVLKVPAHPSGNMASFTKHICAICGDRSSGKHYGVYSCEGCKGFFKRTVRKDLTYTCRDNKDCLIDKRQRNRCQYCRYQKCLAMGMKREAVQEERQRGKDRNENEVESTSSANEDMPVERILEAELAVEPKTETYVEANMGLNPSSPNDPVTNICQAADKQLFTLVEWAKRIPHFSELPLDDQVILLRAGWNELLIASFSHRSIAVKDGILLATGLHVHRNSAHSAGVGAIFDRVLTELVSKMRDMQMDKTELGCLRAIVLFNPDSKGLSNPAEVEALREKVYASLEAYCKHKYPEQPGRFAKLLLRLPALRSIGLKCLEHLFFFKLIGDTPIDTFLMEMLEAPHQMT

Compound	max response
O=C(O)c1cc(Oc2ccc(C(F)(F)F)cc2Cl)ccc1[N+](=O)[O-]	-9.38%
C=CC(=O)NCNC(=O)C=C	10.7% and -13.1%
Nc1ccc([N+](=O)[O-])cc1	-12.6%
Clc1cnc(Oc2ccc(Oc3ncc(Cl)cc3Cl)cc2)c(Cl)c1	-16.8%
O=C(O)C(Cl)Cl	4.75% and -13.6%
C=CCC1=C(C)C(OC(=O)C2C(C=C(C)C)C2(C)C)CC1=O (stereo not given)	-8.71% and -26.3%
c1cc2ccc3cccc4ccc(c1)c2c34	0.282% and -8.73%
CCOCCOC(C)=O	11%
CCOP(=O)(NC(C)C)Oc1ccc(SC)c(C)c1 (stereo not given)	-12.2% and -3.23%
Nc1ccc(Cl)cc1N	-1.75% and 0.323%
CCCCCCCCCC(CC)c1ccc(S(=O)(=O)O)cc1 (stereo not given)	4.12% and -4.98%
CC(C)Oc1cccc(NC(=O)c2ccccc2C(F)(F)F)c1	-12.2%
CS(=O)(=O)c1ccc(C(=O)C2C(=O)CCCC2=O)c([N+](=O)[O-])c1	0.528%
CN(C)[C@@H]1C(=O)C(C(N)=O)=C(O)[C@@]2(O)C(=O)C3=C(O)c4c(O)cccc4[C@@](C)(O)[C@H]3[C@H](O)[C@@H]12	-9.03% and -41.7% and -15.3%
CCCCCCCCc1ccc(O)cc1	-17.2%
O=C(O)CCCOc1ccc(Cl)cc1Cl	-3.54%
COC(C)(C)CCCC(C)C/C=C/C(C)=C/C(=O)OC(C)C (stereo not given)	-11.7% and -5.86%
Nc1c(Cl)c(Cl)c(Cl)c(Cl)c1Cl	-8.48%
O=[N+]([O-])c1cc([N+](=O)[O-])c2ccccc2c1	12.9%
ClC1=C(Cl)[C@]2(Cl)[C@@H]3[C@@H]4C[C@@H]([C@H]5O[C@@H]45)[C@@H]3[C@@]1(Cl)C2(Cl)Cl	-14.7%

Compound	max response
C1CCC(NC2CCCCC2)CC1	9.08% and 2.51% and 3.48%
CN(C)NC(=O)CCC(=O)O	-0.551% and 8.99%
O=[N+]([O-])/N=C1\NCCN1Cc1ccc(Cl)nc1	-0.806%
CCCCC(CC)COC(=O)c1ccccc1C(=O)OCC(CC)CCCC (stereo not given)	9.66% and 2.99%
OCCCBr	-5.03%
COc1ccc(C(c2ccc(OC)cc2)C(Cl)(Cl)Cl)cc1	-30.1% and -25%
O=[N+]([O-])c1c(Cl)c(Cl)cc(Cl)c1Cl	6.87%
CC(C)(C)C(O)C(Oc1ccc(Cl)cc1)n1cncn1 (stereo not given)	-0.566%
CCCCCCCCCCCCCCCC[N+](C)(C)C	-2.56%
CC(C)(O)C(=O)Nc1ccc([N+](=O)[O-])c(C(F)(F)F)c1	-2.4%
O=C(O)COc1nc(Cl)c(Cl)cc1Cl	6.2%
CCCN(CCC)c1c([N+](=O)[O-])cc(S(N)(=O)=O)cc1[N+](=O)[O-]	2.44%
Nc1ccc(Cl)cc1	-9.24%
CCCCOC(=O)c1ccccc1C(=O)OCc1ccccc1	2.44% and -9.61%
O=S(=O)(O)C(F)(F)C(F)(F)C(F)(F)C(F)(F)C(F)(F)C(F)(F)C(F)(F)C(F)(F)F	-2.01% and 4.02%
O=S(=O)(c1ccc(Cl)cc1)c1ccc(Cl)cc1	-23.5% and -4.94% and -14.2%
O=C(Nc1ccccc1-c1ccc(Cl)cc1)c1cccnc1Cl	-14.2%
CCO/N=C(\CC)C1=C(O)CC(c2c(C)cc(C)cc2C)CC1=O (stereo not given)	-5.84%
O=C(O)COc1ccccc1	-9.5%
Nc1ccc(Sc2ccc(N)cc2)cc1	1.16% and 6.78%
